This passage reports outcome and AC50 results from PubChem BioAssay (EPA / NIEHS).

Results filed as inconclusive are left out. Active and inactive are the calls of the source. How the source made its calls: active means hit-call score of the fitted dose curve at least 0.9, where 1 is the maximum; inconclusive means response in the unintended direction; inactive means score below 0.9.

This assay in a line: TOX21_p53_BLA_p4_viability: Viability Assessment in the Tox21 HCT-116 p53 Agonism Beta-lactamase Assay, Phase 4 (AID 2283597).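 Further: hits lower the luminescence signal meaning cytotoxicity.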 The source says: TOX21_p53_BLA_p4 is a cell-based, single-readout assay that uses HCT116, a human intestinal cell line, […] in a 1536-well plate.TOX21_p53_BLA_p4_viability is an assay readout measuring cellular ATP content and detected with CellTiter-Glo Luciferase-coupled ATP quantitation.TOX21_p53_BLA_p4_viability used a type of viability reporter where loss-of-signal activity can be used to understand changes in the cell viability. Furthermore, this assay endpoint can be referred to as a secondary readout, because this assay has produced multiple assay endpoints where this one serves a viability function. To generalize the intended target to other relatable targets, this assay endpoint is annotated to the cell cycle intended target family, where the subfamily is cytotoxicity.
Thawing Method: Place 14 mL of pre-warmed thaw medium into a 15 mL of conical tub. Remove the vial of cells to be thawed from liquid nitrogen and thaw rapidly by placing at 37C in a water bath with gentle agitation for 1-2 minutes. Decontaminate the vial by wiping with 70% ethanol before opening in a biological safety cabinet. Transfer the vial contents drop-wise into 14 mL of thaw medium in a sterile 15-mL conical tub. Centrifuge cells at 900 rpm for 4 minutes and resuspend in thaw medium. Transfer contents to the T75 tissue culture flask containing Thaw Medium and place flask in a humidified 37C/5% CO2 incubator. Switch to growth medium at first passage.Propagation Method: Aspirate medium, rinse once in DPBS, add 0.25% Trypsin/EDTA and swirl to coat the cell evenly. Add an equal volume of Growth Medium to inactivate Trypsin after 2-3 minutes incubation at 37C. Centrifuge cells at 900 rpm for 4 minutes and resuspend in growth medium. Cell should be passage or fed at least twice a week.Assay Protocol: Harvest cells from culture in growth medium and resuspend in assay medium. 2.2 Dispense 4000 cells/5 uL/well into 1536-well black/clear bottom plates using a Multidrop dispenser. After the cells were incubated at 37C for 5 hours, 23 nL of compounds dissolved in DMSO were transferred to the assay plate by a PinTool resulting in a 217-fold dilution. Incubate the plates for 16 hours at 37C, 5% CO2. Add 1 uL of 6X LiveBLAzer FRET B/G (CCF4-AM) Substrate Mixture to each well using a BioRAPTR dispenser and incubate the plates at room temperature for 2 hours. Measure fluorescence intensity at 460 and 530 nm emission and 405 nm excitation by an Envision detector. Data is expressed as the ratio of 460nm/530nm emissions. Add 4 uL of Cell-titer Glo to each well using BioRAPTR and incubate the plates at room temperature for […]. For cell viability readout that measures cytotoxicity, 4 ul/well of CellTiter-Glo reagent was added into the assay plates using a Flying Reagent Dispenser. After 30 min incubation at room temperature, the luminescence intensity in the plates was measured using a ViewLux plate reader.
In the case of `CCCCOC(=O)COc1ccc(Cl)cc1Cl`, the call was inactive.
Still for that read-out and setting: then `S=c1nccc[nH]1`, with “inactive”; and `C[C@H](CN1CCCC1)C(=O)c1ccc(C(F)(F)F)cc1`, with “inactive”.
The same measure, in the same setting: then `COc1ccc2c(c1)c(CC(=O)OCC(=O)O)c(C)n2C(=O)c1ccc(Cl)cc1`, with “inactive”.
For the compound `CC1CC(=O)NN=C1c1ccc(NCC(C)(C)NCC(O)COc2cc(Cl)ccc2C#N)cc1` (stereo not given), the compound was classed as inactive.
One may read the AC50 as the concentration at which the activity in the assay is half-maximal. Take `C#C[C@]1(OC(C)=O)CC[C@H]2[C@@H]3CCC4=C/C(=N/O)CC[C@@H]4[C@H]3CC[C@@]21CC`: the AC50 was 38.2 µM (active).
With `Nc1c(N=Nc2ccc(-c3ccc(N=Nc4cc(S(=O)(=O)O)c5ccccc5c4N)cc3)cc2)cc(S(=O)(=O)O)c2ccccc12`, the result was inactive.
Still for that read-out and setting: the entry for `NC(=S)N=Nc1ccc(NN=C(N)N)cc1` is “inactive”.
Still for that read-out and setting: the entry for `CC1=CC(=O)CC(C)(C)C1=O` is “inactive”.
Same read-out and setting: then `O=C1NC(=O)[C@@]2(CCOc3ccc(F)cc32)N1`, with “inactive”; and `C=CS(=O)(=O)O`, with “inactive”.
`O=S(=O)(O)c1ccc2c(N=Nc3ccc(S(=O)(=O)O)c4ccccc34)c(O)c(S(=O)(=O)O)cc2c1`: the compound was classed as inactive.
With `CCOc1ccc2nc3cc(N)ccc3c(N)c2c1`, the compound was called inactive.
Still for that read-out and setting: the entry for `C=CC(=O)Nc1cc2c(Nc3ccc(F)c(Cl)c3)ncnc2cc1OCCCN1CCOCC1` is “inactive”; for `CCCCCCC/C=C/C=O` it is “inactive”.
Regarding `CC1=C(C(=O)OC(C)C)C(c2cccc([N+](=O)[O-])c2)C(C(=O)OC2CN(C(c3ccccc3)c3ccccc3)C2)=C(N)N1` (stereo not given), the AC50 was 34.2 µM (active).
Consider `Oc1ccc(Sc2ccc(O)cc2)cc1`, for which the result was inactive.
Consider `CC/C=C\CCCCCO`, for which the result was inactive.
On the same count and under the same terms, then `CC[N+](CC)(CC)CCC(O)(c1ccccc1)C1CCCCC1` (stereo not given), with “inactive”.
On to `CCO[Si](C)(CCCOCC1CO1)OCC` (stereo not given), for which the outcome was inactive.
The same measure, in the same setting: the entry for `CN1CCN(CC(=O)N2c3ccccc3C(=O)Nc3cccnc32)CC1` is “inactive”; for `CCOC(C)(C)C` it is “inactive”.
For `CO[C@@H]1[C@H](OC(=O)/C=C/C=C/C=C/C=C/C(=O)O)CC[C@]2(CO2)[C@H]1[C@@]1(C)O[C@@H]1CC=C(C)C`, the result was inactive.
On to `Cc1cccc2c1cc1ccc3cccc4ccc2c1c34`, for which the compound was called inactive.
Regarding `O=C(O)c1cc2ccccc2c(Cc2c(O)c(C(=O)O)cc3ccccc23)c1O`, the outcome was inactive.
On the same count and under the same terms, the entry for `CCCC(CCC)C(=O)OC1C[C@H]2CC[C@@H](C1)[N+]2(C)C` (stereo not given in full) is “inactive”; for `COc1cc(C)nc(-n2nc(C)cc2OC)n1` it is “inactive”.
Still for that read-out and setting: then `OCCN1CCN(CC/C=C2/c3ccccc3Sc3ccc(Cl)cc32)CC1`, with “inactive”; and `COC(=O)c1ccccc1C(=O)c1ccc(OCCN2CCCCC2)cc1`, with “inactive”; and `Cc1cc(C)c(C=C2C(=O)Nc3ccccc32)[nH]1`, with “inactive”.
In the case of `c1cnc2c(n1)CCCC2`, the result was inactive.
Take `O=[N+]([O-])c1cc[n+]([O-])cc1`: the result was inactive.
Same read-out and setting: the entry for `CCC1OC(=O)C[C@@H](O)[C@H](C)[C@@H](O[C@@H]2O[C@H](C)C[C@H](N(C)C)[C@H]2O)[C@@H](CC=O)C[C@@H](C)C(=O)/C=C/[C@]2(C)OC2C1C` (stereo not given in full) is “inactive”; for `CCCCN(CCCC)C(=S)SSC(=S)N(CCCC)CCCC` it is “inactive”; for `CC(C)OC(=O)OCOP(=O)(CO[C@H](C)Cn1cnc2c(N)ncnc21)OCOC(=O)OC(C)C` it is “inactive”.
Still for that read-out and setting: the entry for `CC[C@H](NC(C)C)[C@H](O)c1ccc(O)c2[nH]c(=O)ccc12` is “inactive”.
Consider `Cc1c(Cl)cccc1Nc1ccccc1C(=O)O`, for which the half-maximal activity concentration (AC50) was 10.2 µM (active).
As to `CCN(CC)CCNC(=O)c1ccc(NS(C)(=O)=O)cc1`, the call was inactive.
Same read-out and setting: then `CC1=CC(C)(C)Nc2ccccc21`, with “inactive”.
Still for that read-out and setting: then `C=CC(OCC)OCC`, with “inactive”.
